This note sets out measurements from PubChem BioAssay AID2728 (Broad Institute, 2010).

The other results are listed elsewhere or left out. Records with an inconclusive call do not appear. A number with no mark means an inactive call.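 Rule for the calls: active = every replicate shows growth inhibition above 50%; inconclusive = at least half but not all replicates above 50% inhibition; inactive = under half of replicates above 50% inhibition.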

This experiment can be described thus: V. harveyi growth suppression by OD600 – strain BB721, absorbance OD600, cytotoxicity control for AI-2 quorum sensing inhibitors, confirmation (AID 2728). To be noted: Vibrio harveyi BB721 growth, 9 h, at 7.5 µM, active compounds read high.
For `O=C(Cn1cnc2ccccc2c1=O)Nc1cccc(S(=O)(=O)N2CCCCC2)c1`, the growth inhibition was 14%.

As to `Cc1ccccc1NC(=O)CCOc1ccccc1`, the growth inhibition was -7.16%.

For `CCOc1ccc(/C=N/NC(N)=S)cc1`, the growth inhibition was 18%.

For the molecule `COc1ccc(/C(N)=N/OC(=O)Cc2ccccc2)cc1`, the growth inhibition is -4.72%.

`COC(=O)c1ccc(SCc2ccccc2)nc1`: the growth inhibition is -21%.

Take `Cc1cc(C(=O)OCC(=O)Nc2ccc(F)c(F)c2)c(C)o1`: the growth inhibition is -6.2%.

For `Cc1ccc(NC(=O)C2CC2c2ccccc2)cc1` (stereo unspecified), the growth inhibition is 7.3%.

For the molecule `O=C(COC(=O)C1CCCCC1)Nc1ccc([N+](=O)[O-])cc1`, the growth inhibition is -40.8%.

In the case of `Cc1ccc(NS(=O)(=O)c2ccc3c(c2)NC(=O)CO3)cc1`, the growth inhibition is 18.2%.

For `CC(C)(C)c1ccc(OC2=CS(=O)(=O)c3ccccc32)cc1`, the growth inhibition was 26.8%.

In the case of `N/C(=N\OC(=O)CCc1ccccc1)c1cccnc1`, the growth inhibition is 0.547%.

Take `O=C(Nc1ccc(F)c(Cl)c1)C1CCN(S(=O)(=O)c2cccnc2)CC1`: the growth inhibition is 14.5%.

Turning to `O=C(/C=C/c1ccc2c(c1)OCCO2)c1ccc(O)cc1`, the growth inhibition was -21.7%.

Regarding `CC(CNc1ccc([N+](=O)[O-])cc1)NC(=O)c1ccccc1Br` (stereo unspecified), the growth inhibition was -16.1%.

For `Cc1ccsc1C(=O)OCC(=O)c1cc2ccccc2o1`, the growth inhibition was 4.04%.

As for `CC(=O)c1cccc(OCc2cc(C(=O)NC(C)Cc3cccnc3)no2)c1` (stereo unspecified), the growth inhibition is 8.38%.

On to `Cc1cc(CN(C)C(=O)c2cc(COc3ccc(C)c(C)c3)on2)n[nH]1`, for which the growth inhibition is 28.4%.

`O=C(COc1ncnc2ccccc12)NC(=O)NCc1ccccc1`: the growth inhibition is 27.2%.

Regarding `O=C(/C=C/c1ccc2c(c1)OCO2)NCc1ccc(F)cc1`, the growth inhibition is 16.5%.

`Cc1ccc(Oc2cnn(-c3ccccc3)c(=O)c2Br)cc1`: the growth inhibition was 4.98%.

Turning to `O=C(CCC(=O)c1cccs1)Nc1nc2ccccc2s1`, the growth inhibition was -0.412%.

As to `CN(Cc1cnccn1)C(=O)c1cc(COc2cccc(C(F)(F)F)c2)on1`, the growth inhibition was 18.2%.

Regarding `Cc1ccc(Cc2nc(-c3cccc(C)c3)no2)cc1`, the growth inhibition was 19.7%.

Regarding `COc1cccc(NC(=O)NCc2ccc(F)cc2)c1`, the growth inhibition was -16.1%.

In the case of `COC(=O)C1CCN(C(=O)c2ccc3oc(Cc4ccc(Cl)cc4)nc3c2)CC1`, the growth inhibition is 19.1%.

`Cc1cccc(CSc2ccc(-c3cccs3)nn2)c1`: the growth inhibition is -12.7%.

Consider `O=C(c1cc(-c2cccc(O)c2)on1)N1CCc2ccccc2C1`, for which the growth inhibition was 2.13%.

Consider `S=C(NCc1ccc(Cl)cc1)NC1CCCCC1`, for which the growth inhibition is 12.8%.

For `Cc1nn(CC(=O)Nc2ccc(F)cc2)c(=O)c2ccccc12`, the growth inhibition is 0.351%.

Take `O=C1COc2ccc(S(=O)(=O)Nc3ccc(OC(F)(F)F)cc3)cc2N1`: the growth inhibition is 55%.

In the case of `CCOC(=O)c1nn(-c2cccc(C)c2)cc1C(=O)c1ccccc1`, the growth inhibition was -7.63%.
